# About 83,000 compounds went through this panel and 20% of them were active in at least one assay; those are over-represented in the sample as a whole.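 Negative percent growth values reflect cell death: -40 means 40% of the cells present at the start died, and -100 means all died.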 A number with no mark means an inactive call. Active and inactive are the calls of the source. The calls were made as follows: active = growth percent below 10; inactive = the rest.
# How the values were obtained:
# Test in all cases: NCI-60 one-dose screen, 48 h (100 = growth as untreated, 0 = no growth, -100 = all killed)
# Conditions in all cases: 10 µM unless noted
# HCT-15 colon = system: HCT-15 colon
# HT29 colon = system: HT29 colon
# SNB-19 CNS = system: SNB-19 CNS
# U251 CNS = system: U251 CNS
# PC-3 prostate = system: PC-3 prostate
# SK-MEL-5 melanoma = system: SK-MEL-5 melanoma
# UACC-62 melanoma = system: UACC-62 melanoma
# LOX IMVI melanoma = system: LOX IMVI melanoma
# SK-MEL-28 melanoma = system: SK-MEL-28 melanoma
# SK-MEL-2 melanoma = system: SK-MEL-2 melanoma
# EKVX NSCLC = system: EKVX NSCLC
# SN12C renal = system: SN12C renal
# UO-31 renal = system: UO-31 renal
# TK-10 renal = system: TK-10 renal
# CAKI-1 renal = system: CAKI-1 renal
# A498 renal = system: A498 renal
# CCRF-CEM leukemia = system: CCRF-CEM leukemia
# MOLT-4 leukemia = system: MOLT-4 leukemia
# ACHN renal = system: ACHN renal
# SNB-75 CNS = system: SNB-75 CNS
SMILES,growth (HCT-15 colon),growth (HT29 colon),growth (SNB-19 CNS),growth (U251 CNS),growth (PC-3 prostate),growth (SK-MEL-5 melanoma),growth (UACC-62 melanoma),growth (LOX IMVI melanoma),growth (SK-MEL-28 melanoma),growth (SK-MEL-2 melanoma),growth (EKVX NSCLC),growth (SN12C renal),growth (UO-31 renal),growth (TK-10 renal),growth (CAKI-1 renal),growth (A498 renal),growth (CCRF-CEM leukemia),growth (MOLT-4 leukemia),growth (ACHN renal),growth (SNB-75 CNS)
Nc1c(C(=O)Nc2ccccc2)sc2nc3c(cc12)C(=O)CCC3,27.2%,4.34% (active),36.1%,25.7%,21.6%,25.7%,44.1%,51.2%,58.7%,38.7%,84.6%,59.8%,71.1%,63.6%,54.7%,37.3%,16.8%,43.4%,–,–
Cn1cnc([N+](=O)[O-])c1S(=O)(=O)Oc1ccccc1,55%,88.7%,102%,90.5%,86.5%,99.6%,99.4%,59.5%,106%,98.2%,103%,99.2%,75.1%,101%,62.9%,108%,6.29% (active),76.5%,17.1%,–
CC(C)(C)[Si](C)(C)OC1[C@@H](O[Si](C)(C)C(C)(C)C)[C@@H](CNC(=O)NC(=O)NC(=O)CI)O[C@H]1n1cnc2c(NC(=O)Nc3ccccc3)ncnc21 (stereo partly drawn),83.1%,-39.8% (active),103%,32.5%,14.7%,102%,75.4%,-80.7% (active),125%,92.8%,56.5%,84.1%,-89.2% (active),46.6%,47.8%,73.8%,-38.5% (active),29.6%,-22.7% (active),–
CCCCCCCC/C=C/CCCCCCCC1=NC(C)(C)CN1c1ccccc1,80.5%,66.8%,87.8%,84.5%,64%,92.4%,75.2%,85.3%,103%,92.6%,105%,95.5%,61.7%,118%,90.1%,105%,64.2%,85.7%,101%,–
O=C(O)CSc1ccc(NCc2oc(CO)cc(=O)c2O)cc1,107%,99.5%,110%,103%,98.8%,99.8%,102%,91.7%,104%,119%,106%,98.2%,80%,111%,98.4%,106%,–,88.3%,97.3%,–
CCN(CC)CCCCCCCCNc1c2ccc(Cl)cc2nc2ccc(OC)cc12,-39% (active),–,-30.9% (active),–,-56.4% (active),-97.7% (active),-82.1% (active),-78.2% (active),-85.8% (active),–,-12.2% (active),-19.7% (active),-56.2% (active),–,-1.58% (active),-92.5% (active),-26.5% (active),-45.8% (active),-58% (active),-85.6% (active)
Cc1ccc([C@H]2c3[nH]c4ccccc4c3C[C@H]3C(=O)N(CCCCCCC(=O)NO)CC(=O)N23)cc1,102%,37.2%,–,50.7%,44.3%,37.4%,24.1%,-37.2% (active),37.5%,56.7%,76.2%,67.6%,57.2%,58.7%,51.2%,61.9%,15.2%,10.9%,75.1%,–
O=C(CCCCCCN1CC(=O)N2[C@@H](c3ccc(Cl)c(Cl)c3)c3[nH]c4ccccc4c3C[C@H]2C1=O)NO,92.3%,33.8%,54.3%,40.5%,25.7%,51.3%,35.2%,-55.2% (active),52.4%,79.9%,64.6%,60.8%,57%,40.3%,48.7%,86%,7.73% (active),8.86% (active),70.2%,–
COc1cc(OC)c(C(=O)/C=C/c2cccc(OC(C)=O)c2)cc1CC=C(C)C,55%,84.2%,101%,44.6%,36%,64.2%,47.3%,48.3%,67.8%,–,107%,62.1%,–,162%,241%,120%,9.5% (active),32%,74.9%,–
CC1(C)CN(CCNc2nccc(-c3c(-c4cccc(O)c4)nc4sccn34)n2)S(=O)(=O)N1,95.7%,54.4%,–,74%,50.8%,58.4%,-8.38% (active),18.2%,20.1%,24.1%,108%,57.6%,60.5%,119%,32.5%,81.7%,49.6%,71.8%,39.4%,–
O=C1c2cccc3cccc(c23)C(=O)N1CCCCCCCCCCN1C(=O)c2cccc3cccc(c23)C1=O,102%,106%,104%,100%,103%,102%,99.8%,102%,109%,93.6%,–,100%,99.4%,121%,98%,105%,–,107%,96.2%,–
COc1ccc(-c2cc(C(=O)Nc3ccc(C)cc3)nc3[nH]c(=O)sc23)cc1,63.8%,81.4%,57.7%,56.2%,73.8%,37.2%,31.3%,77.7%,70%,29.2%,73.3%,58.2%,58.3%,61.1%,60.6%,9.83% (active),71.1%,81.5%,90.2%,–
O=C(N/N=C/c1ccccc1O)c1ccncc1,28.5%,42.7%,66.6%,39.2%,69.5%,75.5%,33.5%,50.8%,61.1%,55.9%,36.9%,78%,33.5%,57.7%,41.3%,87.7%,29.1%,9.31% (active),56.8%,–
CCCCCc1c(C)[nH]c(/C=C2\N=C(c3ccc[nH]3)C=C2Oc2ccc(OC)cc2)c1C,-93.8% [100 µM] (active),-64% [100 µM] (active),-83.1% [100 µM] (active),–,-25.7% [100 µM] (active),-73.6% [100 µM] (active),-93.5% [100 µM] (active),-71.9% [100 µM] (active),-86.9% [100 µM] (active),-74.4% [100 µM] (active),–,-88.6% [100 µM] (active),-75.7% [100 µM] (active),-60.2% [100 µM] (active),-73.9% [100 µM] (active),-89.3% [100 µM] (active),–,-34% [100 µM] (active),-59.8% [100 µM] (active),–
NNc1ccc(S(N)(=O)=O)cc1,110%,–,–,–,90.2%,100%,–,86.4%,108%,–,103%,–,91.6%,–,97.8%,–,9.37% (active),102%,105%,89.9%
COc1cc2ccc(C(C)=O)cc2cc1OC,97.3%,112%,104%,–,91.2%,96.5%,89.4%,92.3%,131%,108%,–,95.1%,72.4%,138%,–,65%,118%,127%,91.9%,–
CCN(CC)c1ccc(/C=N/NC(=O)c2ccc(S(C)(=O)=O)cc2)c(O)c1,28.5%,21.8%,32%,20.6%,49.2%,-2.99% (active),-18.5% (active),9.68% (active),27.2%,19.5%,15.5%,31.2%,-1.73% (active),30.5%,20.4%,45.3%,6.94% (active),2.7% (active),17.1%,–
COc1cc(-c2nn(C(=O)NCCN3CCN(C)CC3)cc2-c2ccncc2)ccc1Cl,88.7%,47%,77.5%,80.9%,74.3%,62.4%,57.6%,85.9%,68.1%,89.5%,46.9%,82.4%,54%,20.5%,79.7%,65.8%,88.8%,77.4%,69.5%,–
